# From PubChem BioAssay AID2685 (National Center for Advancing Translational Sciences (NCATS), 2010)
# The campaign covered roughly 320,000 compounds. About 2,100 (0.66%) were called active. Not shown: some 53% with an inconclusive outcome. Calls come from the whole dose curve; as a rule, active = well fitted inhibition curve with a large enough effect in the signal ratio, with a control signal flat (not every such curve was filed as active); inconclusive = small, poorly fitted or top-dose-only effect, or effect the other way, or a change in a side signal; inactive = flat fitted curve, though single readings scatter; the % refers to the signal ratio. For the sample, actives were picked, then their nearest neighbours and some compounds at random.
# Assay: qHTS Assay for Lipid Storage Modulators in Drosophila S3 Cells;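 for cell number change: cells counted by Cell Tracker Red CMTPX staining in the red channel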
# Conditions: BODIPY lipid droplet fluorescence, 18-24 h, cells fed with added oleic acid; cell number change: measured here: cell count max response; series mostly up to 46.1 µM
# Source text: NIH Molecular Libraries Probe Production Centers Network [MLPCN] NIH Chemical Genomics Center [NCGC] MLPCN Grant: 1 R03 MH085686-01 Assay Submitter (PI): Beller, Mathias; Max-Planck-Institut fur Biophysikalische Chemie NCGC Assay Overview: Storing lipids as a reservoir for energy or the anabolism of elementary metabolites is a common feature of probably all cells and is conserved from bacteria to humans. The universal cellular lipid storage organelle is the so-called lipid storage droplet (LD). Although ubiquitous, LDs share a simple structure composed of a hydrophobic core that harbors the storage lipids, which is shielded by a droplet-specific phospholipid monolayer to which proteins are attached. The current model of LD biogenesis involves an incorporation of the lipid core into the membrane leaflets of the endoplasmic reticulum (ER) followed by a subsequent budding-like maturation of a LD, which ultimately pinches off. Once released, LD volume can increase by localized lipogenesis or fusion of existing droplet. Storage lipids are re-mobilized enzymatically by lipase activity. Lipase regulation in the adipocyte is heavily studied and involves multiple components including catecholamine signaling, the LD-associated proteins Perilipin and comparative gene identification (CGI-58) and at least two lipases named hormone sensitive lipase (HSL) and adipocyte triglyceride lipase (ATGL). LD regulation outside of the adipocyte is poorly understood and only few components are known. However, there is an urgent need to learn more about ectopic fat depots as mislocalized storage of lipids, for example in the liver or muscle, is an eminent health problem associated with insulin resistance or the metabolic syndrome. We developed a laser-scanning cytometer assay to enable 1,536-well screening and combined the results of the small molecules screen with an RNAi database based on lipid storage.
# Triacsin C (Sigma-Aldrich T-4540), an inhibitor of long-chain fatty acyl CoA synthetase that blocks synthesis of triglycerides, was used as a positive control for lipid under-storage. A total of 23 nL of compound solution of different concentrations were transferred to the assay plates using a Kalypsys pin tool equipped with a 1,536-pin array containing 10-nL slotted pins (FP1S10, 0.457-mm diameter, 50.8 mm long; V&P Scientific). One microliter of oleic acid (400 uM) was added, and the plate was lidded with stainless steel rubber gasket lined lids containing pinholes. […] Fluorescence was detected by excitation of the fluorophores with a 488-nm laser on an Acumen Explorer (TTP Lab Tech). The total intensity in channel 2 (500-530 nm) reflected lipid droplet accumulation. Cells were detected using channel 3 (575-640 nm) with 5-um width and 100-um depth filters. The ratio of the number of objects in PMT channel 2 over the number of objects in PMT channel 3 was also calculated. Percent activity was computed relative to an internal control (100% inhibited lipid droplet deposition due to the presence of 20 uM Triacsin C), which was added to 32 wells/plate.
# Potency is the fitted concentration of half-maximal effect.
Structure (SMILES),Potency,cell number change [%]
COc1ccc(S(=O)(=O)NNC(=O)C2COc3ccccc3O2)cc1[N+](=O)[O-] (stereo not given),inactive,4.36
COC(=O)c1ccc(OC(=O)CCN2C(=O)C3C4c5ccccc5C(c5ccccc54)C3C2=O)cc1 (stereo not given),inactive,-1.2
COc1ccc(OCC(=O)N2CC3(C)CC2CC(C)(C)C3)cc1 (stereo not given),inactive,
CC(C)N1C/C(=C/c2ccsc2)C(=O)/C(=C/c2ccsc2)C1,14.6 µM (active),-15.9
Cc1cccc(NC(=S)N(CCc2ccncc2)C(C)C)c1C,inactive,-1.71
COc1ccc(-n2cccc2/C=C2\C(=N)N3N=C(c4ccco4)SC3=NC2=O)cc1,inactive,-5.47
Cc1cc(C)n(-c2cc(N3CCOCC3)ncn2)n1,inactive,-1.49
Clc1ccc(CN2CCCCCC2)cc1,inactive,7.51
COc1ccc(CN2C(=O)c3cccnc3C2=O)cc1S(=O)(=O)N1CCCCC1,1.64 µM (active),-13.9
Cc1nnc(SCc2ccc(F)cc2Cl)s1,inactive,-1.12
CC1=[N+]([O-])C(C)(C)CC(C)(C)c2ccccc21,25.9 µM (active),-21.9
COC(=O)Cc1cc(=O)n2[nH]c(C)c(-c3ccccc3)c2n1,inactive,-1.66
Cc1cc(C)nc(N2CCCC(C(=O)NC3CC3)C2)n1 (stereo not given),inactive,0.42
CCc1ccc(CN(C(=O)c2oc3ccccc3c2C)C2CCS(=O)(=O)C2)cc1 (stereo not given),inactive,23.1
COc1ccc(NS(=O)(=O)c2ccc(C)c(C(=O)N3CC(C)OC(C)C3)c2)cc1 (stereo not given),inactive,23.9
O=C(CCN1C(=O)S/C(=C\c2ccccc2)C1=O)NC1CCS(=O)(=O)C1 (stereo not given),inactive,-15.9
CCCCC(CCC(=O)O)(C(=O)OCC)c1csc(Nc2ccccc2)n1 (stereo not given),inactive,0.537
CC(=O)COc1ccc2c(-c3ccccc3)cc(=O)oc2c1C,inactive,-1.68
COc1ccc(CNC(=O)[C@H](C)NC(=O)C2CCN(S(=O)(=O)c3ccc(C)cc3)CC2)cc1,inactive,-4.43
Cc1ccsc1C(=O)Nc1ccc2c(c1)OCCO2,inactive,
CCC(=O)N1CCN(c2ccc(Cl)cc2NC(=O)c2ccc([N+](=O)[O-])o2)CC1,5.8 µM (active),-10.1

Structure (SMILES),Potency,cell number change [%]
O=C(NC(Cc1ccccc1)C(=O)O)/C(=C\c1cccc([N+](=O)[O-])c1)NC(=O)c1ccco1 (stereo not given),inactive,
CCOC(=O)C1C(=O)Nc2nc(C)nn2C1c1ccccc1 (stereo not given),inactive,
N#CC(C(=O)NC1CCCCC1)=C1CCCCC1,inactive,0.427
Cc1ccccc1NS(=O)(=O)c1ccc(C)c(C(=O)N2CCOCC2)c1,inactive,1.29
CCN(CC(=O)Nc1ccccc1OC)C(=O)C1CCCC1,inactive,-11
O=C(CCC(=O)N1CCCC1)Nc1nnc(C(F)(F)F)s1,inactive,11.1
COc1ccccc1NC(=O)Nc1cccc(NC(C)=O)c1,inactive,-3.02
O=C(CN1CCN(Cc2ccccc2Cl)CC1)N/N=C/c1cccs1,inactive,19.5
CC(=O)N1CCc2cc(Br)cc(S(=O)(=O)N3CCCCC3)c21,inactive,-26.2
O=C(COc1ccccc1)Nc1nc(-c2ccc(S(=O)(=O)N3CCOCC3)cc2)cs1,inactive,-17.5
CCn1c(=Nc2ccc(N3CCOCC3)cc2)ccc2ccccc21,9.2 µM (active),-184
Cc1ccc(NC(=O)c2cccc(N3C(=O)C4C5CCC(C5)C4C3=O)c2)c(C)c1 (stereo not given),inactive,26.1
O=C(NCC1CCCO1)c1ccc(NS(=O)(=O)c2cccc([N+](=O)[O-])c2)cc1 (stereo not given),inactive,5.5
O=C1C2C(C(=O)N1Cc1cccnc1)C1C=CC2C12CC2 (stereo not given),inactive,-2.7
Oc1ccccc1C1=NN(c2ccccc2)C(c2ccccc2)C1 (stereo not given),1.64 µM (active),0.901
CC(=O)N(C)C1=C(N2CCOCC2)C(=O)c2ccccc2C1=O,inactive,0.283
CCc1c(C)nc(N2CCN(c3ccccc3F)CC2)[nH]c1=O,inactive,15.2
Cc1c(/C=N/NC(=O)c2cc(Br)ccc2O)c(=O)n(C)c(=O)n1C,5.8 µM (active),-6.52
CCCCOc1ccc(NS(=O)(=O)c2ccc(-n3cnnn3)cc2)cc1,inactive,-4.72
CCCN(CC(=O)Nc1ccccc1OC)C(=O)Cc1ccccc1F,inactive,20.6
CNC(=O)/C(C#N)=C\c1ccc(CNS(=O)(=O)c2ccc(Cl)cc2)o1,inactive,-11.3

Structure (SMILES),Potency,cell number change [%]
CSc1ccc(C2C(C(=O)c3ccco3)=C(O)C(=O)N2c2nnc(SC)s2)cc1 (stereo not given),7.31 µM (active),-24.7
COc1cc2c(cc1OC)CN(C(=S)Nc1ccc(C)cc1C)CC2,inactive,-5.84
COc1ccc(C(C)(C)C)cc1NC(=O)c1cc(S(=O)(=O)N(C)C)ccc1N1CCCC1,18.4 µM (active),-23.6
Cc1nc(Cl)sc1C(=O)Nc1cccc(Cl)c1,inactive,2.35
CCC(CC)NC(=O)Nc1ccc(C)cc1,inactive,-11.1
O=C(NCCN1CCCCC1)Nc1cccc(F)c1,inactive,-5.7
CC(=O)NCCc1ccc(S(=O)(=O)N2CCOCC2)cc1,18.4 µM (active),-15.6
CCC(=O)Nc1cccc(NC(=O)c2cccc([N+](=O)[O-])c2)c1,inactive,5.3
CN(CC(=O)Nc1ccc(N2CCOCC2)cc1)C(=O)C12CC3CC(CC(C3)C1)C2,inactive,0.396
O=C(Cn1[nH]c(=O)c2ccccc2c1=O)Nc1cccnc1,inactive,7.37
CC(O)c1nc2ccc(C(=O)O)cc2[nH]1 (stereo not given),inactive,-0.214
CCCCCn1cnnc1SCC(=O)c1ccc2c(c1)OCO2,inactive,-4.15
Cc1cc(C)n(-c2ccc(C(=O)NC3CCCCC3)cc2)n1,inactive,17.4
Cc1c(OC(C)C(=O)NCC(O)c2ccccc2)ccc2c3c(c(=O)oc12)CCCC3 (stereo not given),29.1 µM (active),9.43
C/C(=N\NC(=O)Cc1c(Cl)cccc1Cl)c1cccnc1,inactive,
COc1ccccc1NC(=S)NC1CCCCC1,inactive,22.1
CCOC(=O)c1ccc(NS(=O)(=O)c2c(C)[nH]c(C)c2C(=O)N2CCCCC2)cc1,inactive,
c1ccc(N2CCN(c3ncccn3)CC2)cc1,inactive,-7.61
CNS(=O)(=O)c1ccc(NC(=O)c2cncc(Br)c2)cc1,inactive,
